Measured values as given in PubChem BioAssay (NCATS).
Results filed as inconclusive are left out. The source made the active and inactive calls. Unless noted, no rule for the calls is given here.

Columns and labels:
[1] = target: T1, Hexokinase-4 (Homo sapiens) + Glucokinase regulatory protein (Homo sapiens) (UniProt P35557+Q14397); assay: qHTS assay for inhibitors of recombinant human GCK-GKRP interaction: Diaphorase-coupled assay (AID 743205; active = well fitted curve in the direction sought with a large enough effect; an effect the other way counts as inactive or inconclusive)
Summary of the method: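 Resorufin fluorescence (525/590 nm), read each minute over 30 min, reports GCK activity coupled via G6PDH and diaphorase. Reaction: 10 nM GST-GCK, 10 nM FLAG-GKRP, 5 mM glucose, 0.4 mM ATP, 0.15 mM NADP+, 0.1 mM resazurin.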

[2] = target: T1, Hexokinase-4 (Homo sapiens) + Glucokinase regulatory protein (Homo sapiens); assay: qHTS assay for inhibitors of recombinant human GCK-GKRP interaction: ADP-Glo assay (AID 743206; active = well fitted curve in the direction sought with a large enough effect; an effect the other way counts as inactive or inconclusive;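 also: plate controls were DMSO plus enzyme for no effect and no enzyme for full effect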)
Summary of the method: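 Pin-transferred compounds meet a 15 nM GST-GCK/15 nM FLAG-GKRP/2 uM S6P mix (dispense concentrations). ATP is then added to 0.4 mM final with 5 mM glucose, and the reaction runs 60 min at room temperature. ADP is quantified luminescently.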

[3] = target: T1, Hexokinase-4 (Homo sapiens) + Glucokinase regulatory protein (Homo sapiens); assay: qHTS assay for inhibitors of recombinant human GCK-GKRP interaction: HTRF assay (AID 743207; active = well fitted curve in the direction sought with a large enough effect; an effect the other way counts as inactive or inconclusive;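 also: 0% = DMSO with GCK present and -100% = DMSO wells lacking GCK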)
Summary of the method: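 HTRF read-out (ex 320 nm; 615/665 nm emission) after 60 min RT equilibration of 5 nM GST-GCK, 5 nM FLAG-GKRP, 2 uM S6P, compound and anti-FLAG/anti-GST detection antibodies; signal normalized between DMSO wells with and without GCK.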

[4] = qHTS Assay for Identifying Gametocytocidal Compounds (AID 743244; active = well fitted curve in the direction sought with a large enough effect; an effect the other way counts as inactive or inconclusive;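 also: % is scaled to controls: 0 for no effect and ±100 for the full control effect; actives lower the fluorescent signal which means gametocytes are killed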); details: P. falciparum 3D7 stage III-V gametocytes, alamarBlue, 72 h; max response: stronger effect = lower value
Summary of the method: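 Fluorescence at Ex 525/Em 598 nm, recorded 24 h after alamarBlue addition, reports residual metabolic activity of 3D7 gametocytes (stages III–V) following 72 h compound exposure at 37 °C, 5% CO2.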

[5] = qHTS profiling of the MIPE4 collection as inhibitors of Plasmodium falciparum (3D7) proliferation (AID 743344);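 also: scaled between DMSO vehicle wells and 0.29 µM artemisinin as full inhibition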; details: P. falciparum 3D7 in erythrocytes, SYBR Green DNA fluorescence, 72 h; at 28.5 µM (top of the series) unless noted
Summary of the method: (§1)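 Parasite DNA was quantified by SYBR Green I fluorescence (ex 485, em 535 nm) after overnight lysis in saponin/Triton buffer at room temperature. Cultures at 0.3% parasitemia and 2.5% hematocrit were first exposed to compound for 72 h at 37 C; signals were normalised to artemisinin (0.29 uM) and vehicle wells.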

[6] = qHTS profiling of the MIPE4 collection as inhibitors of Plasmodium falciparum (DD2) proliferation (AID 743345); details: P. falciparum Dd2 in erythrocytes, SYBR Green DNA, 72 h; at 28.5 µM (top of the series) unless noted
Summary of the method: as §1

[7] = qHTS profiling of the MIPE4 collection as inhibitors of Plasmodium falciparum (DD2) proliferation (Rep 2) (AID 743346); details: P. falciparum Dd2 in erythrocytes, SYBR Green DNA, 72 h; at 28.5 µM (top of the series) unless noted
Summary of the method: as §1

[8] = qHTS profiling of the MIPE4 collection as inhibitors of Plasmodium falciparum (HB3) proliferation (AID 743347);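 also: plate controls were DMSO vehicle wells for no effect and artemisinin wells for full effect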; details: P. falciparum HB3 in erythrocytes, SYBR Green DNA, 72 h; at 28.5 µM (top of the series) unless noted
Summary of the method: as §1

[9] = High-throughput drug toxicity screening in the BPDCN cell line Gen2.2 (AID 1224824); details: Gen2.2 BPDCN cells; at 45.8 µM (top of the series) unless noted;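 also: cells exposed to compounds for 48 h before reading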
Summary of the method: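 CellTiter-Glo luminescence after 48 h compound exposure of Gen2.2 cells; percent activity set with DMSO as 100% and bortezomib (9.2 uM final) as 0%. Cells seeded at 500 per well, RPMI + 10% FBS, 37 °C.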

[10] = High-throughput drug toxicity screening in the BPDCN cell line Cal-1 (AID 1224825); details: Cal-1 BPDCN cell viability, qHTS; at 45.8 µM (top of the series) unless noted
Summary of the method: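 CellTiter-Glo luminescence after 48 h compound exposure; percent activity scaled with DMSO as 100% and bortezomib (9.2 uM final) as 0%. Cal-1 cells seeded at 500/well in RPMI, 10% FBS, no phenol red.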

[11] = qHTS assay for measurement of the activity of small molecule inhibitors on Zika virus induced Caspase-3 activity in human iPSC derived neural progenitor cells (hNPCs) (AID 1224857; active = well fitted curve in the direction sought with a large enough effect; an effect the other way counts as inactive or inconclusive; also: % of control where 0% means no effect; nearly all actives have a fitted effect of over 65% in size)
Summary of the method: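 Zika virus (2 FFU/cell) infection of human iPSC-derived NPCs, 6 h, following 1 h compound preincubation. Read-out: Caspase-Glo 3/7 luminescence.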

[12] = qHTS assay for measurement of the activity of small molecule inhibitors on Zika virus induced Caspase-3 activity in human astrocytoma cells (AID 1224859; active = well fitted curve in the direction sought with a large enough effect; an effect the other way counts as inactive or inconclusive;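 also: plate controls were ZIKV-infected untreated cells for no effect and uninfected cells for full effect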)
Summary of the method: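 Caspase activation in ZIKV-infected SNB-19 cells (2 FFU/cell, 6 h) measured by Caspase-Glo 3/7 luminescence after 30 min RT; compound pre-incubated 1 h; normalised to uninfected and infected controls.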

T1 sequence (P35557 whole entry, looked up): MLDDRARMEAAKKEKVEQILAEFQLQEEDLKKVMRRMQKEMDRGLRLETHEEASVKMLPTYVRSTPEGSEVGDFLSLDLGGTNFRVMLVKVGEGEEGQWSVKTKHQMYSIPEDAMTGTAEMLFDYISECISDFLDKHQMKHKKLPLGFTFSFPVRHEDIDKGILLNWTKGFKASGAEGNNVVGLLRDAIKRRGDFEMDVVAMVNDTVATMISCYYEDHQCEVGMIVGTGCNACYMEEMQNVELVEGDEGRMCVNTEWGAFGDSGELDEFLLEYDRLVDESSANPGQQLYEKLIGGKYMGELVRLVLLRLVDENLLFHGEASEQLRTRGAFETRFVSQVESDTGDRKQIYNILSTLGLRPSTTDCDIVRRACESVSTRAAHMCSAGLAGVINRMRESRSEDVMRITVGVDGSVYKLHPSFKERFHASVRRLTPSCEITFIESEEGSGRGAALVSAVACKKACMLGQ
T1 sequence (Q14397 whole entry, looked up): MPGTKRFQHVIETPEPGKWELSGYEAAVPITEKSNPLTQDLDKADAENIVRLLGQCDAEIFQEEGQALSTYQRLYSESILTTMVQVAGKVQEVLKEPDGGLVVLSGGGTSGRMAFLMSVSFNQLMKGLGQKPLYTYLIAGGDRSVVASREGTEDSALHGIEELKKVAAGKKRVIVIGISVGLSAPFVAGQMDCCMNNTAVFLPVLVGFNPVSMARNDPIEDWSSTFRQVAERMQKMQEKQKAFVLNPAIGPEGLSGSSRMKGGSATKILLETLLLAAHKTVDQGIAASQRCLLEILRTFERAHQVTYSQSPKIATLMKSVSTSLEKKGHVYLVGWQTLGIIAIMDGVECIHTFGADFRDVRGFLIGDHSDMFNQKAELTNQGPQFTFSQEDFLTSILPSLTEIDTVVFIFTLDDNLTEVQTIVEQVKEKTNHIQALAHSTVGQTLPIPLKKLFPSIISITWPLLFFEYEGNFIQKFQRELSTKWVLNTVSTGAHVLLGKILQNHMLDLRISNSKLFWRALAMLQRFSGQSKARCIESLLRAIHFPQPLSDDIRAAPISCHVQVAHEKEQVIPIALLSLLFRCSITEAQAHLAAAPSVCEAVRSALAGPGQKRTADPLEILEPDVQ

| Compound | outcome [1] | outcome [2] | outcome [3] | max response [4] | parasite growth, % of DMSO control [5] | parasite growth remaining, % of DMSO control (lower = more inhibition) [6] | parasite growth, % of control (lower = inhibition) [7] | growth, % of control [8] | cell viability, % of control (lower = more cytotoxic) [9] | viability (% of control) [10] | Potency [11] | Potency [12] |
| --- | --- | --- | --- | --- | --- | --- | --- | --- | --- | --- | --- | --- |
| COc1cc2ncnc(Nc3cccc(Cl)c3)c2cc1OC | inactive | inactive | inactive | 13.8% (inactive) | 8.74% | 27% | 24.1% | 4.11% | 115% | 39.5% | inactive | inactive |
| O[C@@H](CNC[C@H](O)[C@H]1CCc2cc(F)ccc2O1)[C@@H]1CCc2cc(F)ccc2O1 |  |  |  |  | 6.58% | 8.23% | 19.2% | 8.28% | 4.81% | 2.75% | inactive | inactive |
| CNC1CCCN(c2c(F)cc3c(=O)c(C(=O)O)cn(C4CC4)c3c2OC)C1 (stereo not drawn) |  |  |  | -8.7% (inactive) | 20.4% | 11.8% | 8.93% | 22.8% | 106% | 32.3% | inactive | inactive |
| C[C@@H]1CN(c2c(F)c(N)c3c(=O)c(C(=O)O)cn(C4CC4)c3c2F)C[C@H](C)N1 |  |  |  |  | 55.7% [at 9.64 µM] | 83% [at 9.64 µM] | 34.1% [at 9.64 µM] | 72.3% [at 9.64 µM] | 89.9% [at 23.2 µM] | 107% [at 23.2 µM] | inactive | inactive |
| Cc1oc(=O)oc1CN1CCN(c2cc3c(cc2F)c(=O)c(C(=O)O)c2n3C(C)S2)CC1 (stereo not drawn) |  |  |  |  | 24.1% | 12.9% | 9.67% | 24.3% | 162% | 103% | inactive | inactive |
| CO[C@@]12[C@H](COC(N)=O)C3=C(C(=O)C(C)=C(N)C3=O)N1C[C@@H]1N[C@@H]12 |  |  |  | -9.88% (inactive) | 6.13% | 7.06% | 6.98% | 2.97% | 2.55% | 2.42% | inactive | inactive |
| CNS(=O)(=O)CCc1ccc2[nH]cc(C3CCN(C)CC3)c2c1 |  |  |  | 4.41% (inactive) | 97.5% | 87.2% | 92.8% | 92.7% | 238% | 23.9% | inactive | inactive |
| CCCc1nc(C)c2c(=O)[nH]c(-c3cc(S(=O)(=O)N4CCN(CC)CC4)ccc3OCC)nn12 |  |  |  | 1.11% (inactive) | 6.01% | 12.3% | 33.2% | 9.8% | 5.18% | 4.45% | inactive | inactive |
| C#CCN[C@@H]1CCc2ccccc21 |  |  |  | -0.979% (inactive) | 95.8% | 129% | 95.4% | 103% | 153% | 57.2% | inactive | inactive |
| CC(C)Cn1cnc2c(N)nc3ccccc3c21 |  |  |  | -6.2% (inactive) | 43.4% | 74.5% | 32.3% | 58.5% | 11.8% | 3.23% | inactive | inactive |
| O=C(O)c1cccnc1 |  |  |  | 3.31% (inactive) | 91.9% |  | 95.2% | 87.4% | 127% | 87.6% | inactive | inactive |
